# Measured values from PubChem BioAssay (EPA / NIEHS).
# Activity calls are given as the source filed them. Rule for the calls: active = hit-call score of the fitted dose curve at least 0.9, where 1 is the maximum; inactive = score below 0.9.
# Assay: CCTE_Shafer_MEA_dev_inter_network_spike_interval_mean: CCTE's Neural Network Formation Assay for Mean Inter-network Spike Interval, Shafer Lab (AID 2284047);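 for AC50: potency for a decrease in mean inter-network spike interval below DMSO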
# Procedure: CCTE_Shafer_MEA_dev assay is conducted using Axion Biosystems 48 well microelectrode array (MEA) plates and Maestro recording system. Each well of the MEA plate contains a grid of 16 microelectrodes embedded in the culture surface. Electrically active cells, such as neurons, can be cultured over the electrodes, and electrical activity in these cells can be recorded extracellularly. The spontaneous firing of neurons is captured from each electrode on a microsecond timescale providing both temporally and spatially precise data. […] The CCTE_Shafer_MEA_dev assay uses primary cultures of rat cortical neurons. Recordings are made on days post-plating 5, 7, 9 and 12. As these cultures mature over time, neural networks develop functional activity and form cohesive networks in which electrical activity can be highly coordinated. CCTE_Shafer_MEA_dev_inter_network_spike_interval_mean is 1 of 19 assay components of the CCTE_Shafer_MEA_dev assay. It measures the average time interval between network spikes (temporally-clustered groups of actional potential firing across multiple electrodes) as the average time between peaks of consecutive network spikes during a recording in a microelectrode array (MEA) using Axion Biosystems Maestro 768 channel amplifier with the AxIS adaptive spike detector. To collapse across multiple recordings made on days post-plating 5, 7, 9 and 12, the trapezoidal area-under-the-curve of the component is calculated.Data from the assay component CCTE_Shafer_MEA_dev_inter_network_spike_interval_mean was analyzed into 1 assay endpoint. This assay endpoint, CCTE_Shafer_MEA_dev_inter_network_spike_interval_mean, was analyzed in the negative analysis fitting direction relative to DMSO as the negative control and baseline of activity. Using a type of functional reporter, gain or loss-of-signal activity can be used to understand electrical activity.
# On the day prior to culture, each well was coated thoroughly with 150 uL of 0.05% polyethyleneimine (PEI, Sigma Cat P3143) in 50 mM HEPES (Sigma Cat H7523) at a pH of 8. The plate was incubated at 37C for one hour. PEI was rinsed out with 500 uL of sterile water three times. Plates were stored at 4C until the day of culture. This culture was plated at a seeding density of 1.5 x 10^5 cells/well on a 48-well MEA plate, prepared as described above. Cells were administered via a 25 uL media/laminin ([…]; Sigma Cat L2020-1MG) drop directly onto the microelectrode array, as adding the cells with the laminin results in better attachment than pre-coating with laminin. After 2 hours, an additional 475 uL of cortical media was added and the cells returned to the incubator. Exposure starts at day 0 of plating and is continued over twelve days of network development until the experiment is terminated. Cells are fed with fresh medium on DIV 5 and 9, following the recordings on those days. The entire volume of media in the well is exchanged and any vehicle or compound treatment is renewed. Complete details are found in OP-NHEERL/ISTD/SBB/TJS/2015-03-r0 (available on request, email shafer.tim@epa.gov). Measurement of the electrical activity is non-invasive, and recordings can be made from the same plate over multiple different days of the culture. In cortical neurons, this allows for the measurement of extracellular action potentials over the period during which networks form in the MEA plate.
SMILES,outcome,AC50
O=P(OCCCl)(OCCCl)OCCCl,inactive,–
CC(C)(C)C(O)(CCc1ccc(Cl)cc1)Cn1cncn1 (stereo not given),inactive,–
OCCOCCO,–,24.5 µM (active)
CCCCOC(=O)c1ccccc1C(=O)OCc1ccccc1,inactive,–
[Cl-].[Cl-].[Hg+2],inactive,–
COP(=S)(OC)SCN1C(=O)c2ccccc2C1=O,inactive,–
CC(C)COC(=O)c1ccccc1C(=O)OCC(C)C,inactive,–
COC(=O)Nc1nc2ccccc2[nH]1,inactive,–
C1=Cc2cccc3cccc1c23,inactive,–
Nc1cc(Cl)cc(C(=O)O)c1Cl,inactive,–
CN(C)[C@@H]1C(=O)C(C(N)=O)=C(O)[C@@]2(O)C(=O)C3=C(O)c4c(O)cccc4[C@@](C)(O)[C@H]3C[C@@H]12,inactive,–
[O-][Cl+]O,inactive,–
CNC(=O)Oc1cccc2c1OC(C)(C)C2,inactive,–
ClC1=C(Cl)[C@]2(Cl)[C@H]3[C@H]([C@@H]4C=C[C@H]3C4)[C@@]1(Cl)C2(Cl)Cl,inactive,–
ClC1=C(Cl)C2(Cl)C3C(Cl)C=CC3C1(Cl)C2(Cl)Cl (stereo not given),inactive,–
CC(C)(O)c1cnn2c(-c3ccc(F)c(-c4c(F)cccc4C#N)c3)cnc2n1,inactive,–
Clc1ccc(C(c2ccc(Cl)cc2)C(Cl)Cl)cc1,inactive,–
CCNS(=O)(=O)C(F)(F)C(F)(F)C(F)(F)C(F)(F)C(F)(F)C(F)(F)C(F)(F)C(F)(F)F,inactive,–
Clc1ccc(C(c2ccc(Cl)cc2)C(Cl)(Cl)Cl)cc1,inactive,–
CCC[CH2][Sn]([Cl])([CH2]CCC)[CH2]CCC,–,0.0769 µM (active)
